Consider 65 compounds from PubChem BioAssay AID556 (SRMLSC, 2006).

The subject of the test is diphosphomevalonate decarboxylase (Streptococcus pneumoniae D39). Put plainly: diphosphomevalonate decarboxylase activity blockers – biochemical, PK/LDH-coupled NADH fluorescence, primary screen (AID 556).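 For inhibition: kinetic rate of NADH fluorescence loss reporting ADP formed by the decarboxylase; 0% = full reaction rate with carrier and 100% = no-substrate background rate.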 The settings on record: purified DPM-DC, at 10 µM.
[1] abbreviates: stronger effect = higher value unless noted.
[2] abbreviates: measured here: pilot screen trials, stronger effect = higher value.

The whole screen tested about 65,000 compounds, of which about 320 (0.49%) were called active.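 Rule for the calls: active = the 320 compounds with the highest percent inhibition in the single-dose primary screen, excluding strongly autofluorescent ones (cut at about 32% in these data); inactive = the rest, inconclusive results apart.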 Many of the other results were omitted from the sample, so actives are more common in it than they were.

As for `CCOC(=O)N1CCC(O)(c2cc(C)c(C)cc2C)CC1`, under setting [1], the inhibition is 0.5% [measured here: pilot screen trials, stronger effect = higher value] and the compound was classed as inactive.
For the compound `O=C(C1=C(O)C(=O)N(c2ncccn2)C1c1cccs1)c1ccco1` (stereo not drawn), the inhibition under setting [1] was 1% (inactive).
Still for that read-out and setting: the same measure for `Cc1[nH]c2ccc(S(N)(=O)=O)cc2c1C`: “inactive”.
On to `CCN(CC)c1ccc(C(=O)OCC(=O)c2ccco2)cc1`, for which the inhibition entry under setting [1] is “inactive”.
The same measure, in the same setting: the same measure for `Cc1ccc(S(=O)(=O)N2CC(=O)Nc3ccccc32)cc1C`: “inactive”.
As to `Cc1nc(NC(=O)C23CCC(C)(C(=O)O2)C3(C)C)sc1C` (stereo not drawn), the inhibition runs as follows: (stronger effect = higher value) 6% (inactive); under setting [2], 2%.
For the compound `Cc1noc(C)c1C(=O)OCC(=O)/C=C1\N(C)c2ccccc2C1(C)C`, the inhibition result under setting [1] is “inactive”.
On the same count and under the same terms, then `CCOC(=O)CN1CC23C=CC(O2)C(C(=O)Nc2ccc(F)cc2)C3C1=O` (stereo not drawn), with “inactive”; and `CCOCCOC(=O)C1=C(C)N(C)C(=O)NC1c1ccccc1F` (stereo not drawn), with “inactive”.
Consider `Cc1c(C(=O)N2CC(C)OC(C)C2)sc2nc(-c3ccccc3)cn12` (stereo not drawn), for which, under setting [1], the inhibition result is “inactive”.
On the same count and under the same terms, the same measure for `Cc1c(C(=O)NCC2CCCO2)sc2nc(-c3ccccc3)cn12` (stereo not drawn): 35% (active); for `Cc1c(C(=O)NCCN2CCOCC2)sc2nc(-c3ccc(F)cc3)cn12`: 9% (inactive); for `C=CCn1c(C2CC(=O)N(c3ccc(C)cc3)C2)nc2ccccc21` (stereo not drawn): “inactive”.
Take `O=C(CSc1nc2cc3c(cc2c(=O)n1CCC1=CCCCC1)OCO3)NCc1ccco1`: the inhibition entry under setting [1] is “inactive”.
In the case of `CCNS(=O)(=O)c1ccc(NC(=O)Nc2cccc(C(F)(F)F)c2)cc1`, under setting [1], the inhibition result is “inactive”.
In the case of `CCCCOc1ccc(C(C)(O)CCN2CCOCC2)cc1` (stereo not drawn), the inhibition entry under setting [1] is “inactive”.
For the compound `CC1(C)Oc2ccc(C(=O)N3CCOCC3)cc2N(CC(=O)Nc2ccccc2)C1=O`, under setting [1], the inhibition entry is “inactive”.
Still for that read-out and setting: the same measure for `CCCCNc1nc2ccccc2nc1NS(=O)(=O)c1cccs1`: 2% (inactive).
On the same count and under the same terms, then `Cc1ccc(CN2C(=O)CCC2C(=O)NCCCN2CCCCC2C)cc1` (stereo not drawn), with “inactive”; and `Cn1c(SCc2nc3ccccc3s2)nnc1-c1ccc2c(c1)OCO2`, with “inactive”; and `Cc1cccc(N2CCN(C(=O)C3CCN(S(=O)(=O)c4cnc[nH]4)CC3)CC2)c1C`, with “inactive”.
Same read-out and setting: the same measure for `CCCCCCOC(=O)NCC(O)c1ccccc1` (stereo not drawn): “inactive”; for `Cc1nc(NCc2ccccc2)c(C(N)=O)c2c1COC(C)(C)C2`: 24% (inactive).
For the compound `Cc1nc(NCCN)c(C#N)c2c1COC(C)(C)C2`, the inhibition under setting [1] is 32% (active).
With `Cc1ccc(S(=O)(=O)NCCN2CCOCC2)cc1C`, the inhibition is 80% (active) (stronger effect = higher value) and 0% under setting [2].
Take `Cc1cc(C)c(S(=O)(=O)NCCCN2CCOCC2)cc1Br`: under setting [1], the inhibition result was “inactive”.
Same read-out and setting: then `Cn1c(=O)c(=O)n(C)c2cc(S(=O)(=O)NCCc3ccccc3)ccc21`, with “inactive”.
In the case of `COCCNC(=O)CN1C(=O)CSc2ncccc21`, under setting [1], the inhibition is 0% [measured here: pilot screen trials, stronger effect = higher value] and the compound was called inactive.
In the case of `c1ccc(CCc2nc(-c3ccncc3)no2)cc1`, the inhibition entry under setting [1] is “inactive”.
On to `Cc1ccccc1CN1CCN(CC(=O)NCc2ccccn2)C1=O`, for which the inhibition result under setting [1] was “inactive”.
In the case of `COc1ccc2c(c1)C(C)=CC(C)(C)N2C(=O)CNCc1ccc2c(c1)OCO2`, the inhibition under setting [1] was 7% (inactive).
Regarding `CC(C)c1nc2oc3c(N4CCN(C)CC4)ncnc3c2c2c1CCC2`, the inhibition entry under setting [1] is “inactive”.
Same read-out and setting: the same measure for `Cc1cccc(C)c1NC(=O)CCCSc1nnc(-c2ccco2)n1-c1ccccc1`: “inactive”.
Still for that read-out and setting: the same measure for `NC(=O)c1ccsc1NC(=O)c1ccco1`: 9% (inactive); for `Cc1cc(C)c(C#N)c(SCS(=O)c2ccc(C(C)(C)C)cc2)n1` (stereo not drawn): “inactive”.
Same read-out and setting: then `O=C(CCS(=O)(=O)c1cccc2nonc12)NCCc1ccccc1Cl`, with “inactive”; and `CCCN1C(=O)C(NC(C)=O)c2cc(OC)ccc21` (stereo not drawn), with 40% (active); and `COCCCN1C(=O)c2ccc(C(=O)Nc3ccc(OC)cc3OC)cc2C1=O`, with “inactive”.
As for `CCC1=C(C(=O)OC)C(c2cc(OC)ccc2OC)C(C#N)=C(N)O1` (stereo not drawn), under setting [1], the inhibition is 0% [measured here: pilot screen trials, stronger effect = higher value] and the compound was classed as inactive.
For the compound `CCC(=O)c1ccc(OCC(O)CN2C(=O)NC(C)(C)C2=O)cc1` (stereo not drawn), the inhibition entry under setting [1] is “inactive”.
Consider `CC1(C)CC(=O)C=C(NCc2ccncc2)C1`, for which, under setting [1], the inhibition is 2.5% [measured here: pilot screen trials, stronger effect = higher value] and the compound was called inactive.
As to `Cn1c(=NC(=O)C2CC2)sc2cc(F)cc(F)c21`, the inhibition result under setting [1] was “inactive”.
Same read-out and setting: then `CCCC(=O)N=c1sc2cccc(F)c2n1C`, with “inactive”.
On the same count and under the same terms, the same measure for `Cn1c(=NC(=O)c2ccco2)sc2cccc(F)c21`: 37% (active); for `c1ccc(-n2ncc3c2ncn2c(C4CCCCC4)nnc32)cc1`: “inactive”.
On the same count and under the same terms, then `CC(=O)Nn1cc2c(=O)n(C)c(=O)n(C)c2c1`, with “inactive”; and `COc1cc(C(=O)N(Cc2ccc(N(C)C)cc2)C2CCS(=O)(=O)C2)cc(OC)c1OC` (stereo not drawn), with “inactive”; and `COc1ccc(OCC(=O)N2CCOCC2)cc1`, with “inactive”.
`CCCCOC(=O)Nc1nccs1`: the inhibition is, setting by setting: (stronger effect = higher value) 1% (inactive); under setting [2], 4.5%.
`CN(C)CCNC(CC(=O)Nc1ccc(Cl)c(Cl)c1)C(=O)O` (stereo not drawn): under setting [1], the inhibition result was “inactive”.
The same measure, in the same setting: the same measure for `COc1cc(Cl)cc(C2NC(=O)NC(C)=C2C(=O)NCc2ccccc2)c1O` (stereo not drawn): 12% (inactive); for `CCOc1ccc(C2C(C(=O)NC)=C(C)Nc3nc4ccccc4n32)cc1OC` (stereo not drawn): “inactive”; for `Cc1onc(-c2ccccc2)c1C(=O)Nc1ccccc1C#N`: 5% (inactive).
Turning to `CC(=O)N1CCc2cc(S(=O)(=O)Nc3ccccc3N3CCN(C)CC3)ccc21`, the inhibition under setting [1] was 1% (inactive).
The same measure, in the same setting: the same measure for `CC(c1cccnc1)N(CCN(C)C)C(=O)Nc1ccc(Cl)c(Cl)c1` (stereo not drawn): “inactive”; for `COc1ccc(C(CNC(=O)c2cccnc2SC)N2CCOCC2)cc1` (stereo not drawn): “inactive”.
On the same count and under the same terms, the same measure for `COc1cc(C2C(C(=O)Nc3ccccc3OC)=C(C)Nc3ncnn32)ccc1O` (stereo not drawn): “inactive”; for `Cc1cc(NC(=O)CSc2nnc(-c3ccc(Cl)s3)o2)no1`: “inactive”; for `COc1ccc(OCCCC(=O)Nc2nnc(C3CCCO3)s2)cc1` (stereo not drawn): “inactive”.
Still for that read-out and setting: then `O=C(Nc1ccccc1N1CCN(C(=O)c2ccccc2)CC1)c1ccc2c(c1)OCO2`, with “inactive”.
As for `Cc1ccc(C)c(S(=O)(=O)N2CC(=O)Nc3ccccc32)c1`, the inhibition entry under setting [1] was “inactive”.
Same read-out and setting: then `COc1ccc(S(=O)(=O)N2CCOCC2)cc1C(=O)Nc1nc2ccccc2s1`, with 6% (inactive); and `N#Cc1cccc(NC(=O)CCC2CCCC2)c1`, with “inactive”.
For the compound `CCCCn1nc(C(=O)N2CCc3ccccc32)c2ccccc2c1=O`, the inhibition runs as follows: (stronger effect = higher value) 4% (inactive); under setting [2], 2%.
Consider `Cc1cc(C)nc(SCc2nnc(SCC(=O)OC3CCCCC3)o2)n1`, for which the inhibition result under setting [1] was “inactive”.
